Targets with a hit are over-represented here; the source holds about 7,900 in all. About 0.6% of all pairs of compound and target were hits.
Legend:
Assay in all cases: log2 fold change, soluble protein after heating vs DMSO (PISA); higher = thermal stabilisation; K562 cells, 10 uM, 30 min; active = over 0.2 and 3.5 SD of the protein, either way, in both replicates (recomputed)
[1] = compound: C#Cc1cccc(Nc2ncnc3cc(OCCOC)c(OCCOC)cc23)c1 [erlotinib]
Summary of the method: (§1)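 Quantification of soluble protein used TMTpro 16plex LC-MS/MS, with channel sums equalised. Samples were the supernatant after 21,000xg for 90 min of pooled aliquots from K562 cells (2×10^6 cells/mL) treated with 10 μM compound for 30 min, heated for 3 min over 48°C-58°C, and extracted in PBS with 0.5% NP-40 at 4°C. Values, from duplicates, describe thermal stability against control samples on a log2 fold-change scale.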

[2] = compound: C1=CC(=CC=C1C2=NC3=C(N2)C=C(C=C3)C(=O)N)OC4=CC=C(C=C4)Cl
Summary of the method: as §1

[3] = compound: C1=CC2=NC=CN=C2C=C1/C=C/3\C(=O)NC(=O)S3
Summary of the method: as §1

[4] = compound: C=CC(=O)N1CCC[C@@H](n2nc(-c3ccc(Oc4ccccc4)cc3)c3c(N)ncnc32)C1 [ibrutinib]
Summary of the method: as §1

[5] = compound: CC(C)C1=C2N=C(C=C(N2N=C1)NCC3=CC=CC=C3)NCCCCCCN
Summary of the method: as §1

[6] = compound: C/C(=N\NC(=O)C1=CC(=CC=C1)S(=O)(=O)N2CCOCC2)/C3=C(C=CC(=C3)Cl)O
Summary of the method: as §1

[7] = compound: C1=CC(=C(C=C1Cl)C2=NC3=NC=CN=C3C(=N2)NC4=CC=NC=C4)F
Summary of the method: as §1

[8] = compound: C1=CC2=C(C=CC(=C2)/C=C\3/C(=O)NC(=NCC4=CC=CS4)S3)N=C1
Summary of the method: as §1

[9] = compound: C1=CC=C(C=C1)C2=NC(=C(N2)C3=CC=NC=C3)C4=CC(=C(C=C4)Cl)O
Summary of the method: as §1

[10] = compound: C1=CC=C2C(=C1)C3=NNC4=CC=CC(=C43)C2=O
Summary of the method: as §1

[11] = compound: C1CCN(C1)C(=O)NC2=CC=CC(=C2)NC3=NC=C(C(=N3)NCCC4=CN=CN4)Br
Summary of the method: as §1

[12] = compound: C1CN(CCC1(CC2=CC=C(C=C2)Cl)N)C3=NC=NC4=C3C=CN4
Summary of the method: as §1

[13] = compound: CC(=O)c1cnc2ccc(-c3cc(Cl)c(O)c(Cl)c3)nc2c1N[C@H]1CC[C@H](CN(C)C)CC1
Summary of the method: as §1

[14] = compound: CC(C)(C)Cn1c(N)nc2ccc(-c3[nH]c(C(C)(C)C)nc3-c3ccc(F)cc3)nc21 [ralimetinib]
Summary of the method: as §1

[15] = compound: CC(C)(O)CC(=O)NCCn1ccc2ncnc(Nc3ccc(Oc4cccc(C(F)(F)F)c4)c(Cl)c3)c21
Summary of the method: as §1

[16] = compound: CC(C)C[C@@H](C=O)NC(=O)[C@H](CC(C)C)NC(=O)[C@H](CC(C)C)NC(=O)OCc1ccccc1
Summary of the method: as §1

[17] = compound: CC1=C(C2=C(C=C1)C(=O)C3=CC=CC=C3N2CCCN)C
Summary of the method: as §1

[18] = compound: CC1=C(C(CC(=O)N1)C2=CC=C(C=C2)C(F)(F)F)C(=O)NC3=C(C=C4C(=C3)C=NN4)F
Summary of the method: as §1

[19] = compound: C1COCCN1CCN2C3=CC=CC=C3N=C2NC(=O)C4=CC(=CC=C4)[N+](=O)[O-] [IRAK-1-4 Inhibitor I]
Summary of the method: as §1

[20] = compound: CC(C)N(C[C@H]1O[C@@H](n2cnc3c(N)ncnc32)[C@H](O)[C@@H]1O)[C@H]1C[C@@H](CCc2nc3cc(C(C)(C)C)ccc3[nH]2)C1 [pinometostat]
Summary of the method: as §1

Measured: log2 fold change

PRKX (UniProt P51817)
inactive: [1] 0.169 | [2] 0.035 | [3] 0 | [4] -0.005 | [5] -0.274

PEX5 isoform 4 (UniProt P50542)
inactive: [1] -0.133 | [6] -0.143 | [7] -0.036 | [2] 0.076 | [8] 0.048 | [9] 0.016 | [10] -0.082 | [11] 0.097 | [12] -0.078 | [13] -0.035 | [14] 0.145 | [15] 0.038 | [5] 0.066 | [16] 0.123 | [17] -0.072

PTP4A3 (UniProt O75365)
inactive: [3] -0.041 | [4] 0.079

PRR14L (UniProt Q5THK1)
UniProt Q5THK1, sequence (Q5THK1 whole entry, looked up): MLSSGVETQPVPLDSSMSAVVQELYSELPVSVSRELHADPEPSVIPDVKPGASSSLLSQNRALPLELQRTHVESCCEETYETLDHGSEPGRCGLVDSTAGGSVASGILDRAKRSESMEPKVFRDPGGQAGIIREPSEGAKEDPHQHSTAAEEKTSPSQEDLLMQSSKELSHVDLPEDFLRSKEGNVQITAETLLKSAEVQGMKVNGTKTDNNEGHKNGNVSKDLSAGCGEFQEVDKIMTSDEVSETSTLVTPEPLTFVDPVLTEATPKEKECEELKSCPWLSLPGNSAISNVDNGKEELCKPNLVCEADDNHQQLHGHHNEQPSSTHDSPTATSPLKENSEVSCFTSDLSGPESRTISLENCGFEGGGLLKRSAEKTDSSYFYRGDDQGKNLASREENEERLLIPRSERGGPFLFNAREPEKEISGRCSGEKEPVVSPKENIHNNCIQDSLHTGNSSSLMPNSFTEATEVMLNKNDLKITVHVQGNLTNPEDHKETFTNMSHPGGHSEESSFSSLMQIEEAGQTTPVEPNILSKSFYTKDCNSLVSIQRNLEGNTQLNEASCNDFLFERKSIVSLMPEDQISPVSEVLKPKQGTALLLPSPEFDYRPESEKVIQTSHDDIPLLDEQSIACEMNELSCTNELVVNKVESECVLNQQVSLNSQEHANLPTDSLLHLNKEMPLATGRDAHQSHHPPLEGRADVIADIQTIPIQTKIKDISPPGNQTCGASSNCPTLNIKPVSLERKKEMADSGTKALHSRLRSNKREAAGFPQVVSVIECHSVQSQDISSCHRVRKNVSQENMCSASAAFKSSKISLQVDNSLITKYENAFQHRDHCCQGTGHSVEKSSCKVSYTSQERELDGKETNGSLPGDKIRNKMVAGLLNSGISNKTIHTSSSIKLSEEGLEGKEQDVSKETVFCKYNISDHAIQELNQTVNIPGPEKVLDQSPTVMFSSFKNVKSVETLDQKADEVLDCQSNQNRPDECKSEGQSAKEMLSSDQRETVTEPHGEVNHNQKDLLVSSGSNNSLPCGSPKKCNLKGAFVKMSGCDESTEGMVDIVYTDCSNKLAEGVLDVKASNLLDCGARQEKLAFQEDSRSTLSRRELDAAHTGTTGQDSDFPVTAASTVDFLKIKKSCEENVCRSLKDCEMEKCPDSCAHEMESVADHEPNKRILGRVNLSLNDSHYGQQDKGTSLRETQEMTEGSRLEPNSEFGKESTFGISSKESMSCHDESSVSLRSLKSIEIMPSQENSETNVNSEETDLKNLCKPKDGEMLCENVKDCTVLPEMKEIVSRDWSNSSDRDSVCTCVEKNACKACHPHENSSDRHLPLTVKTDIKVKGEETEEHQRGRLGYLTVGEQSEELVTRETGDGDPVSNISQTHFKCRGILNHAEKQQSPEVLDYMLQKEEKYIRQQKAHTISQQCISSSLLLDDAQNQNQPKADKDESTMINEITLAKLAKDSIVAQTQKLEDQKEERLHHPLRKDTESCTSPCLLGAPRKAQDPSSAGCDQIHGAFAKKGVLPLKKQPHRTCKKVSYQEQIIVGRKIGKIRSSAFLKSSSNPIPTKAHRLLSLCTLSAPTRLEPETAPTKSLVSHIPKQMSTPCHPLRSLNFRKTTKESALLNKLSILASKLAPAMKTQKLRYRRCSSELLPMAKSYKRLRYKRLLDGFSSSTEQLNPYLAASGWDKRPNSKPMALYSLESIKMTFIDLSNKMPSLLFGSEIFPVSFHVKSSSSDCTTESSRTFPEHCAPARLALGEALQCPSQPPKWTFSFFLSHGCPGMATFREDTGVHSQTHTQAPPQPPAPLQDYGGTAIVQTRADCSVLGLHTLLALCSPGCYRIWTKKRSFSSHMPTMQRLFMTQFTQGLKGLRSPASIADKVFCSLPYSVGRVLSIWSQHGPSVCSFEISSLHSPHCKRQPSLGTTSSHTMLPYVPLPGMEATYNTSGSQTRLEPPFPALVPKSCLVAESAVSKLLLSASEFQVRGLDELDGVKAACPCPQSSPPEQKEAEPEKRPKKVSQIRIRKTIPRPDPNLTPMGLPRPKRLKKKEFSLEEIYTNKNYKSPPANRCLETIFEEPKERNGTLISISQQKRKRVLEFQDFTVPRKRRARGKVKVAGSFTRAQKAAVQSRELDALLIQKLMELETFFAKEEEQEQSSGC
inactive: [6] -0.168 | [8] 0.16 | [10] -0.091 | [11] 0.166 | [12] -0.023 | [13] -0.104 | [18] 0.015 | [17] 0.008

PSMD8 (UniProt K7ERW6)
inactive: [11] 0.052 | [12] -0.148 | [19] 0.018 | [20] 0.001 | [17] 0.037

PPP1R12B isoform 6 (UniProt O60237)
active: [18] -0.346
inactive: [1] 0.226 | [2] 0.001 | [3] -0.081 | [4] 0.075 | [5] -0.074

PPP2R5C isoform 2 (UniProt Q13362)
UniProt Q13362, sequence (Q13362 whole entry, looked up): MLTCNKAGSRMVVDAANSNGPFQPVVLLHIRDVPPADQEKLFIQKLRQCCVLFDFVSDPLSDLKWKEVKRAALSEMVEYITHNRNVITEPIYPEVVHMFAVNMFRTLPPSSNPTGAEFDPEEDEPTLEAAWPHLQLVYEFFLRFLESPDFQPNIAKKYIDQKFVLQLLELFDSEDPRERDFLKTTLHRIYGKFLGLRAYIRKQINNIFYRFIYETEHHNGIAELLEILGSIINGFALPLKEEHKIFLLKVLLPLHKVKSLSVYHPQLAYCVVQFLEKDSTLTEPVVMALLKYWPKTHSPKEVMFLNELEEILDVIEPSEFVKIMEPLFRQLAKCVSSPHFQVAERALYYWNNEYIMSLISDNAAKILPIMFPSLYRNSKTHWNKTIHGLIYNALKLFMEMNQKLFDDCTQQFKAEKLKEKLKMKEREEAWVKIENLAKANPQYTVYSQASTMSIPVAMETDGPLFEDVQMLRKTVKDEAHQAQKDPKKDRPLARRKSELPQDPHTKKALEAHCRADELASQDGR
inactive: [1] -0.012 | [2] -0.02 | [3] -0.011 | [9] -0.039 | [19] -0.036 | [4] -0.038 | [14] 0.026 | [5] -0.146 | [16] -0.095 | [20] -0.017

PCNX1 (UniProt Q96RV3)
UniProt Q96RV3, sequence (Q96RV3 whole entry, looked up): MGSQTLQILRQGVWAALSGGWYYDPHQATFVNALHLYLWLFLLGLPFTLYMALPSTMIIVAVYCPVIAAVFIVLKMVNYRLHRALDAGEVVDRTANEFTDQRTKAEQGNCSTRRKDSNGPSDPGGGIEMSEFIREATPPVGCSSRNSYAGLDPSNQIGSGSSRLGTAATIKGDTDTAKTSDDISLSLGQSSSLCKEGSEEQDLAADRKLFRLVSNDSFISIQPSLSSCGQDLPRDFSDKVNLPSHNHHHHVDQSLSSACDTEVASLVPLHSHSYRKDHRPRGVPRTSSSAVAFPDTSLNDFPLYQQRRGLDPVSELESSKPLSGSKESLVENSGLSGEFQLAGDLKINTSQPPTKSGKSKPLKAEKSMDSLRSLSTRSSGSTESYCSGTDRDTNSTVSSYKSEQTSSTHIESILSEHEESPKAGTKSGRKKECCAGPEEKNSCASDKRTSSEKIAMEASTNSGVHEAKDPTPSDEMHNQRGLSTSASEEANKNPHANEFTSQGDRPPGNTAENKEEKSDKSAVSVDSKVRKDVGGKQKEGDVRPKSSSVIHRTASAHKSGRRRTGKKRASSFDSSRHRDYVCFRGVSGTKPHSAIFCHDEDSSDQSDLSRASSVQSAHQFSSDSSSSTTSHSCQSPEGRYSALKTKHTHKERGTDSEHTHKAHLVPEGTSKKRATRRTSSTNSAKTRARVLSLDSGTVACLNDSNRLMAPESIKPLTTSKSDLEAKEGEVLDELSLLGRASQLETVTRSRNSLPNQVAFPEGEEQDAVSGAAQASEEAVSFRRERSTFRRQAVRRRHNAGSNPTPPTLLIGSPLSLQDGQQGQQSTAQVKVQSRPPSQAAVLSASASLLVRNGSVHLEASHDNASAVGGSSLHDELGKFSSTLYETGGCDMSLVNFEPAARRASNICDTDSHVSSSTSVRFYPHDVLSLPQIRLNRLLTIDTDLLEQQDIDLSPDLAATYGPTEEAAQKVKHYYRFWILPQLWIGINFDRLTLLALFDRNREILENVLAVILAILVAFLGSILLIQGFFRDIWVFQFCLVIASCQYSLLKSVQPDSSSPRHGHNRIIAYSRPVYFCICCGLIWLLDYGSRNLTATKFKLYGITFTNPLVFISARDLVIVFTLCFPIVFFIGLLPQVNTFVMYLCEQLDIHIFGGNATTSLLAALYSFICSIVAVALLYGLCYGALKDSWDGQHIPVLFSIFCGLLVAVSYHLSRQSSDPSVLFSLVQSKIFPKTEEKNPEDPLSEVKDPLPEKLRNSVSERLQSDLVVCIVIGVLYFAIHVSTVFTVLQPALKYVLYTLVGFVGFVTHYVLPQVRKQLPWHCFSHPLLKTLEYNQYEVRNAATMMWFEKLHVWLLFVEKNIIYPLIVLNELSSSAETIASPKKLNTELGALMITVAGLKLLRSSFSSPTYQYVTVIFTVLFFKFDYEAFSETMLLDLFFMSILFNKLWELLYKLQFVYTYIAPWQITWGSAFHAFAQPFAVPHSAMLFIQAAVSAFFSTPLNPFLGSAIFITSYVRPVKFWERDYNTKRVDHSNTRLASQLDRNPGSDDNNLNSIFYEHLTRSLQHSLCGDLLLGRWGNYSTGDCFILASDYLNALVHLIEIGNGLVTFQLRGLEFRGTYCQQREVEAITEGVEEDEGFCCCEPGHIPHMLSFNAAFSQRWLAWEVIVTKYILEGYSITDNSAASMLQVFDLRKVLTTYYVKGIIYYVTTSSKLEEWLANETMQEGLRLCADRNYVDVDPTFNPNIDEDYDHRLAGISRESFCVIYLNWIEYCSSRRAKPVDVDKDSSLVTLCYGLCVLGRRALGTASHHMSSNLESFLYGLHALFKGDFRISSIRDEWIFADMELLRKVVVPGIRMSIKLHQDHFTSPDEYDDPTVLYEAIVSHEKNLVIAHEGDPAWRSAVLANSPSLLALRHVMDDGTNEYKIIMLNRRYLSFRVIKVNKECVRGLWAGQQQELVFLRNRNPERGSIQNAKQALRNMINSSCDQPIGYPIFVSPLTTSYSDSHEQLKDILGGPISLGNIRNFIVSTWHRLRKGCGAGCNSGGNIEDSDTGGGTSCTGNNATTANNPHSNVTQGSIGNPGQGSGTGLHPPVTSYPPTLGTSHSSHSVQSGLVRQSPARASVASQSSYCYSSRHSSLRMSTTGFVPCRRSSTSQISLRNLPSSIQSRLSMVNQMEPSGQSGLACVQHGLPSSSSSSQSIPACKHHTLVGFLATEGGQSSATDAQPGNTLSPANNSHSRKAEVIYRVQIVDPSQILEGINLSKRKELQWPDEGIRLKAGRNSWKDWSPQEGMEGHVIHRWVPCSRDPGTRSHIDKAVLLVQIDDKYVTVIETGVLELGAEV
inactive: [7] 0.036 | [3] -0.006 | [11] -0.019 | [12] -0.041 | [4] 0.008 | [15] 0.005 | [18] 0.015 | [17] 0.143

PCBP2 (UniProt F8VZX2)
inactive: [1] -0.014 | [2] -0.077 | [3] -0.019 | [9] -0.008 | [19] -0.177 | [4] 0.212 | [14] -0.004 | [5] -0.127 | [16] 0.138 | [20] 0.136 | [18] 0.128

PSMC1 (UniProt G3V4X1)
inactive: [1] 0.149 | [2] -0.001 | [5] -0.089 | [18] 0.029

Reference: the supplement of paper PMC10849652
